Screening data: PubChem BioAssay, National Center for Advancing Translational Sciences (NCATS)
MCF10A rerep = A quantitative high throughput screen for small molecules that induce DNA re-replication in MCF 10a normal breast cells. AID 624296, 2012. 350,000 compounds, 2.9% hits. Potency, µM (titrated, usually from 46.1 µM), most hits filed as activators. MCF 10A DNA re-replication, Hoechst nuclear intensity, 48 h; further: nearly all actives have a fitted effect of over 50% in size
IL1B secr inh = qHTS for Inhibitors of Inflammasome Signaling: IL-1-beta AlphaLISA Primary Screen; 360,000 compounds, 4.7% hits; activity change, % at 57.5 µM; THP-1 LPS/ATP IL-1B secretion, AlphaLISA, 16 h; active compounds read low; in the data active means activity change below about -50%; inconclusive means mostly about -30% to -49%
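Secreted IL-1B measured by AlphaLISA bead assay after 16 h compound exposure of THP-1 cells; compounds (final up to 57.5 uM) added 1 h before LPS (250 ng/mL) and ATP (1.25 mM) stimulation; lower signal means less secretion.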
SW480 rerep = A quantitative high throughput screen for small molecules that induce DNA re-replication in SW480 colon adenocarcinoma cells | Potency, µM (titrated, usually from 46.1 µM), actives largely listed as activators | SW480 DNA re-replication, Hoechst DNA content imaging, 48 h | 340,000 compounds, 1.8% hits; further: nearly all actives have a fitted effect of over 55% in size
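Hoechst fluorescence of nuclei (405 nm excitation, 500-530 nm emission) measured by plate-scanning imager after 48 hr compound exposure at 37 C; re-replication scored as increased number of nuclei with elevated intensity.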
RORg inh = qHTS for inhibitors of ROR gamma transcriptional activity; Nuclear receptor ROR-gamma (Mus musculus), P51450; Drosophila S2 Gal4-RORgamma UAS-luciferase reporter, 20 h; Potency, µM (highest dose often 53.6 µM), most hits filed as inhibitors; 310,000 compounds, 5.4% hits; AID 2551, 2010; further: nearly all actives have a fitted effect of over 60% in size
Target sequence (P51450 whole entry, looked up, the tested form may be a part): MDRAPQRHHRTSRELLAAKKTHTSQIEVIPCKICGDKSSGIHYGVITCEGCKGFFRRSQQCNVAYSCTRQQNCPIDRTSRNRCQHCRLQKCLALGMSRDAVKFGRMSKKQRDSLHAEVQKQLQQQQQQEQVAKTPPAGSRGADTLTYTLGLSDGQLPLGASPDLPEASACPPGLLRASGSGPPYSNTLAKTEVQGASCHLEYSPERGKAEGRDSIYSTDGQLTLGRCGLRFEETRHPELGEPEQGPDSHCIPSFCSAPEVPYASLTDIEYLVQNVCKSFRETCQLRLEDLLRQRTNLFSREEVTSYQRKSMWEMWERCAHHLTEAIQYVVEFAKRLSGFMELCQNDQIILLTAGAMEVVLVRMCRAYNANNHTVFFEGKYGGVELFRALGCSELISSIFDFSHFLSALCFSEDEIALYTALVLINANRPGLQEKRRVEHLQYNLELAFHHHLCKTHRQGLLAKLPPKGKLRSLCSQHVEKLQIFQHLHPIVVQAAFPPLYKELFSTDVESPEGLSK
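A Gal4/UAS one-hybrid system in insect cells: metallothionein-promoter Gal4–ROR gamma fusion plus Photinus luciferase reporter. Copper sulfate 700 uM final, 20 hr ambient incubation, luminescent detection after 10 min with reagent.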
VP16 counter = VP16 counterscreen qHTS for inhibitors of ROR gamma transcriptional activity. Drosophila S2 Gal4-VP16 UAS-luciferase, luminescence, 20 h. Potency, µM (series often up to 53.6 µM), most hits filed as inhibitors. 310,000 compounds, 3.5% hits. AID 2546, 2010;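 further: Gal4-VP16 expression switched on by copper sulfate through the metallothionein promoter; nearly all actives have a fitted effect of over 50% in size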
Hits are given with their value; i = inactive; ? = inconclusive; nt = not tested or not shown; [ ] = another dose, or the depositor's remark. Shown are actives, neighbours in structure and some others; about 11% of the full set was active somewhere. Unless noted, the call rests on the fitted dose curve; in most records, active means well fitted curve in the direction sought with a large enough effect; inconclusive means small, poorly fitted or top-dose-only effect, or another doubt; inactive means no such curve, though single readings can be large; an effect the other way counts as inactive or inconclusive.

SMILES	MCF10A rerep	IL1B secr inh	SW480 rerep	RORg inh	VP16 counter
CCC(C)O (configuration not stated)	nt	nt	nt	i	i
Cc1cc(-c2c(C)[nH]n(-c3ccccc3)c2=O)n[nH]1	?	i	?	0.398µM	1µM
Cc1ccc(Oc2ccc(NC(=O)c3ccco3)cc2)cc1	i	i	i	i[10 µM]	i
CCOc1ccc(OCCC(=O)N2CCN(S(=O)(=O)c3ccc(OCC)cc3)CC2)cc1	?	i	i	i	i
CNC(=S)Nc1cccc(C(=O)OC)c1	i	nt	i	?	i
CSc1ccccc1NC(=O)CSc1nnc(CNC(=O)c2ccccc2F)n1C	i	i	i	i	i
CCCN1CCN(CCCNC(=S)Nc2ccc3nc(N4CCN(CC)CC4)cc(C)c3c2)CC1	i	i	i	i	i
CCOC(=O)[C@]12CCCC=C1N(Cc1ccccc1)C(=O)[C@H](CC(=O)NCCCN1CCCC1=O)C2	nt	i	nt	nt	nt
CC(=O)NC(c1ccc(N(C)C)cc1)c1cc(Cl)c2cccnc2c1O (configuration not stated)	nt	i	nt	nt	nt
CCCCCCCCN1C(=O)[C@H](CC(=O)N2CCN(C(=O)OCC)CC2)C[C@@]2(C(=O)OCC)CCCC=C12	nt	i	nt	nt	nt
COc1ccc(C(=O)Oc2cccc(Nc3ncnc4ccccc34)c2)cc1OC	?	i	i	i	?
COc1ccc(/C(C)=N/Nc2nccnc2Cl)cc1	i	-51.6	?	nt	nt
O=C(c1ccc(S(=O)(=O)Nc2ccc(F)cc2)cc1)N1CCN(C(=O)c2ccco2)CC1	?	i	i	i	20µM
COc1ccc(OC)c2sc(N(CCN(C)C)C(=O)/C=C/c3cccs3)nc12	?	-103.1	?	15.8µM	10µM
CCOC(=O)c1sc(N2N=C(C)/C(=C\c3ccc(OCC(=O)OC)cc3)C2=O)nc1C	?	i	i	8.9µM	?
CCOc1ccc(NC(=S)Nc2cc(C)[nH]n2)cc1	i	i	i	3.16µM	7.08µM
CN(C(=O)c1ccc(NC(=O)Cc2cccc(NC(=O)C3CCN(C(=O)C4CCCCC4)CC3)c2)cc1)C1CCCC1	?	i	i	nt	nt
CCN(CC(=O)N(CC(C)C)c1c(N)n(CC(C)C)c(=O)[nH]c1=O)Cc1nc2ccccc2c(=O)[nH]1	i	i	i	3.98µM	?
Cc1ccc(C(=O)O)cc1NC(=O)CSc1nnc(-c2ccccc2F)n1C1CCCCC1	i	i	i	nt	nt
COC(=O)[C@]12CCCCC=C1N(Cc1cccc3ccccc13)C(=O)[C@H](CC(=O)N1CCN(C(=O)C3CC3)CC1)C2	nt	i	nt	nt	nt
CCc1ccc2nc(N(CCCN(C)C)C(=O)c3ccc(S(=O)(=O)N4CCCc5ccccc54)cc3)sc2c1	?	-98	i	?	?
COc1cc(NC(=S)NC(=O)c2ccco2)ccc1NC(=O)C(C)C	i	i	i	i	i
O=C(NC1CCCCC1)C(c1ccc(-c2ccccc2)cc1)n1c(=O)c(-c2ccco2)nc2ccccc21 (configuration not stated)	nt	i	nt	nt	nt
Cc1c(Cl)cccc1NC(=S)N(Cc1ccco1)C(C)c1ccccn1 (configuration not stated)	i	i	i	10µM	?
Cc1c(NC(=O)c2ccc(Cl)c([N+](=O)[O-])c2)cccc1-n1cnnn1	i	-99	?	nt	nt
SMILES	MCF10A rerep	IL1B secr inh	SW480 rerep	RORg inh	VP16 counter
O=C(O)/C=C/c1cn(-c2ccccc2)nc1-c1ccc2c(c1)OCCO2	i	i	i	?	i
CC(C)(C)c1ccc(CSc2nnc(-c3ccccn3)n2Cc2ccco2)cc1	16.4µM	-93.7	?	?	7.08µM
COc1cc2cc3c4cc(OC)c(OC)cc4cc[n+]3c(C)c2cc1OC	nt	nt	nt	i	i
O=C(Nc1nnc(-c2ccc(F)cc2)o1)c1ccc(S(=O)(=O)N2CCOCC2)cc1	i	i	10.3µM	0.631µM	0.708µM
CC(=O)Nc1cccc(-c2csc(Nc3ccc(C)cn3)n2)c1	i	-100	i	i	i
CC1(C(=O)NS(=O)(=O)Cc2ccccc2)CCN1C(=O)Cc1cc(F)ccc1F (configuration not stated)	nt	i	nt	nt	nt
CCOc1ccccc1OCC(=O)NC1CCCCC1	i	i	i	i	i
O=C(COc1ccc2ccc(=O)oc2c1)Nc1nccs1	i	i	?	i	i
CN1OC[C@@H]2CN(Cc3cc(Cl)cc(Cl)c3)[C@H](c3cccc(-c4ccccc4)c3)C[C@@H]21	i	i	i	nt	nt
CSc1cccc(NC(=S)N2CCC(N(C)C3CCCCC3C)CC2)c1 (configuration not stated)	i	-68.7	i	12.6µM	i
COCCCNC(=S)NNC(=O)c1cc(-c2cccnc2)nc2ccccc12	i	i	i	i	i
Cc1ccc(S(=O)(=O)c2c(C)nn(C(C)(C)C)c2OC(=O)c2ccc(Br)o2)cc1	?	-71.8	i	?	?
COc1cc(CNc2ccc(O)cc2)cc(Br)c1OCc1ccccc1	23.1µM	i	?	?	?
Cc1cccc(C(=O)Nc2ccc(S(=O)(=O)N3CCOCC3)cc2C)c1	i	i	i	i	i
CCOc1ccc(-n2cnc3sc4c(c3c2=O)CCCC4)cc1	i	-63	i	i	i
Cc1ccc(O)c(-c2cc(-c3ccccc3F)[nH]n2)c1	?	i	i	?	?
CN1/C(=C\C(=O)CSc2cccc[n+]2[O-])C(C)(C)c2ccccc21	i	i	i	7.1µM	?
Cc1ccccc1-c1csc(C(O)c2ccccc2)n1 (configuration not stated)	nt	i	nt	nt	nt
CC(/C=N/NC(=O)c1ccc(Cn2cc([N+](=O)[O-])cn2)o1)=C\c1ccccc1	i	-52	i	i	i
Cc1nc(NCc2ccc3c(c2)OCO3)c2oc3ccccc3c2n1	i	-51.9	i	?	i
COc1ccc2nc3n(c(=O)c2c1)-c1ncccc1C(=O)NC3C (configuration not stated)	nt	i	nt	nt	nt
Cc1ccsc1/C=N/Nc1nc(=O)[nH]nc1C	i	i	6.5µM	5.6µM	10µM
O=C(NC1CCCC1)C(c1ccc(F)cc1)N(C(=O)Cc1cccs1)c1ccc2c(c1)OCCO2 (configuration not stated)	?	i	i	i	i
CCOC(=O)c1ccc(-c2ccc(CO)o2)cc1	i	i	i	11.2µM	?
Cc1cc(-c2csc(Nc3ccccn3)n2)ccc1F	?	-58	i[9.22 µM]	1µM	?
CCc1c(C)nc2ncnn2c1NCCc1ccc(OC)cc1	2.5µM	i	5.6µM	i	18µM
Cc1ccc(C(=O)ONc2ccc(N=NC(=O)c3ccccc3O)cc2)cc1	i	i	i	i	18µM
COc1ccc2cc(CN(CC3CCCO3)C(=O)Nc3ccccc3OC)c(=O)[nH]c2c1 (configuration not stated)	18.4µM	i	14.6µM	i	i
Nc1c(S(=O)(=O)c2cccs2)c2nc3ccccc3nc2n1Cc1ccc2c(c1)OCO2	i	-67	?	i	i
